Only some compounds are listed: those with a hit (about 2.6% of all), similar ones and a draw of the others.
ATXN2 expr inh: reduces ATXN2 reporter expression in HEK-293 cells | AID 1745845 | Potency, µM (highest dose often 57 µM), for the others: at the highest dose activity change, negative = inhibition, most hits filed as inhibitors | 0.72% of 360,000 active | HEK-293 ATXN2-luciferase reporter, luminescence, 24 h; further: potency means the concentration at half of the fitted maximal effect; on the % scale 0 is the no-effect control and ±100 the full control effect; nearly all actives have a fitted effect of over 55% in size
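ATXN2-luciferase reporter cells (luciferase flanked by upstream and downstream ATXN2 gene portions) were treated 24 h at 37 °C with compounds at up to 57 uM. SteadyGlo luminescence gave expression; GF-AFC fluorescence gave viability.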
uPA surface inh: inhibitors of cell surface uPA generation; cell surface uPA generation assay, qHTS; 0.31% of 330,000 active; Potency, µM (titrated, usually from 38.3 µM), for the others: at the top dose activity change, negative = inhibition, hits mostly inhibitors; active means well fitted inhibition curve with a large enough effect; inconclusive means small, poorly fitted or top-dose-only effect; inactive means no such curve, though single readings can be large or run the other way; tested in mouse RAW 264.7 cells; further: potency means the concentration at half of the fitted maximal effect; on the % scale 0 is the no-effect control and ±100 the full control effect; nearly all actives have a fitted effect of over 55% in size
TGFb inhibitor: blocks TGF-b signaling; HepG2 CAGA-GFP TGF-b/SMAD3 reporter, GFP fluorescence, 18 h; TGF-beta stimulated, 500 pg/mL final; Potency, µM (highest dose often 46.1 µM), for inactives: top-dose activity, negative = inhibition, usual class: inhibitors; 1.2% of 410,000 active; further: potency means the concentration at half of the fitted maximal effect; on the % scale 0 is the no-effect control and ±100 the full control effect; nearly all actives have a fitted effect of over 65% in size
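First, reporter cells (HEPG2 CAGA-GFP) rested 2 h at 37 degrees C. Next, compounds were pinned in and TGF-beta added to 500 pg/mL final. After 18 h, GFP was imaged per cell and summed per well.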
Giardia killer: kills Giardia lamblia. activity change, % at 7.66 µM, hits read low. Giardia lamblia trophozoite viability. 0.15% of 340,000 active; in the data active means activity change below about -80%; inconclusive means between about -30% and that limit;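 further: parasites exposed to compound for two days anaerobically before the ATP read; on the % scale 0 is the no-effect control and ±100 the full control effect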
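Killing of trophozoites was scored by loss of ATP luminescence after a 48 hrs anaerobic exposure to compounds at 37 deg C, using 100 cells per well.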
S2 tox: viability counter-screen for ATXN expression inhibitors | S2 cells (HEK-293 line with an ATXN2-luciferase reporter) viability, CellTiter-Fluor protease fluorescence, 24 h | Potency, µM (doses to about 56.7 µM), most hits filed as cytotoxic | 0.49% of 400,000 active | AID 651635; further: potency means the concentration at half of the fitted maximal effect; nearly all actives have a fitted effect of over 40% in size
HepG2 viability: HepG2 cytotoxicity, counter-screen for TGF-b inhibitors; HepG2 CAGA-GFP viability, ATP luminescence, 18 h; Potency, µM (highest dose often 46.1 µM), inactives show at the top dose activity change, negative = cytotoxicity, actives largely listed as cytotoxic; 0.76% of 410,000 active; AID 588856; further: potency means the concentration at half of the fitted maximal effect
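HepG2 CAGA-GFP cells (1000/well, DMEM with 1% FBS) received compound, then TGF-beta at 500 pg/mL final, and were incubated 18 hours at 37 degrees C. Viability was read by CellTiter-Glo luminescence. Media-only wells were set as complete cell-killing and DMSO as no toxicity.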
Numbers without * were called inactive; i = inactive; ? = inconclusive; . = not tested or not shown; ! = a repeat was not active; [ ] = another dose, or the depositor's remark. Unless noted, the call rests on the fitted dose curve; in most records, active means well fitted curve in the direction sought with a large enough effect; inconclusive means small, poorly fitted or top-dose-only effect, or another doubt; inactive means no such curve, though single readings can be large; an effect the other way counts as inactive or inconclusive.

SMILES	ATXN2 expr inh	uPA surface inh	TGFb inhibitor	Giardia killer	S2 tox	HepG2 viability
COc1cccc(/C=C/C(=O)NNC(=O)c2ccco2)c1OC	-1%	2.8µM*	3%	?	i	-2%
Cc1cc(C)c2nc(C)cc(N/N=C/c3ccc(O)cc3)c2c1	?	-11%	20µM*	-19	?	18µM*
Cc1cc(C)[n+]2[nH]c(N)c(N=Nc3ccccc3)c2n1	2%	3%	-13%	-13	?	13µM*
COc1cc(OC)cc(C(=O)Oc2c(CN3CCOCC3)cc(Cl)c3cccnc23)c1	0%	0%	?	-11	?	-121%
COc1ccc(O)c(CN2CCC3(CCC(CNC(=O)c4ccccc4)O3)CC2)c1 (stereo not drawn)	.	.	.	.	i	.
COc1cccc(C(=O)N(Cc2cc3cc4c(cc3nc2N(C)C)OCO4)CC2CCCO2)c1 (stereo not drawn)	.	.	.	.	i	.
COc1ccc(CN2CCOc3ccc(CN4CCC(Oc5cccnc5)CC4)cc3C2)cc1	.	.	.	.	i	.
COc1ccccc1C1CN(Cc2c(C)nn(C)c2Cl)Cc2ccccc2O1 (stereo not drawn)	.	.	.	.	i	.
CC(=O)Nc1ccn(C2OC(C(COC(C)=O)NC(=O)C(C)NC(=O)OC(C)(C)C)C(OC(C)=O)C2OC(C)=O)c(=O)n1 (stereo not drawn)	.	.	0%	?	.	-4%
COC(=O)c1ccc(NC(C)=O)cc1OC	2%	.	.	.	i	.
CCOc1ccc(/C=C/C(=O)Nc2ccc(C(N)=O)cc2)cc1OC	14%	0%	-1%	-20	i	-8%
O=C(/C=C/c1ccncc1)c1ccc(NC(=O)c2ccccc2F)cc1	-14%	-5%	13µM*	-7	?	5µM*
CCOC(=O)c1ccccc1NC(=O)CN1CCC(n2nnc3cc(F)ccc32)CC1	-2%	7%	1%	0	i	5%
CCOC(=O)c1ccc(-n2c(O)c(/C=N/NC(=O)C3COc4ccccc4O3)c3ccccc3c2=O)cc1 (stereo not drawn)	-27%	-20%	8.9µM*	-1	i	-42%
COc1ccc(Cl)cc1NC(=O)c1cccc([N+](=O)[O-])c1O	?	-8%	11µM*	7	?	-20%
COc1ccc([C@@H]2CC(=O)c3c(O)cc(O[C@@H]4O[C@H](CO[C@@H]5O[C@@H](C)[C@H](O)[C@@H](O)[C@@H]5O)[C@@H](O)[C@H](O)[C@@H]4O)cc3O2)cc1O	12%	.	.	.	.	.
C=CCS/C(N)=N\N=C\c1c(O)ccc2ccccc12	19%	?	7.9µM*	4	i	-78%
CCCc1cnc(Nc2nc(C(N)Cc3ccc(C(F)(F)F)cc3)cs2)nc1 (stereo not drawn)	-16%	.	?	.	.	11µM*
CCOC(=O)c1ccc(S(=O)(=O)N2CCN(c3nc(-c4cccs4)nc4ccccc34)CC2)cc1	.	.	-11%	17	.	-3%
COc1ccc(Cl)cc1NC(=O)Nc1ccccc1C(N)=O	.	3.2µM*	-7%	-8	?	-13%
Cc1ccc2c(c1)COc1c3ccc(C(=O)N[C@@H](C)CO)cc3nn1-2	45%	4.5µM*	7%	-8	i	1%
CCN(C(=O)CSc1nc2ccccc2nc1Cc1ccc(F)cc1)c1cccc(C)c1	13%	.	5%	.	?	2%
N#CC1=C(N)OC2=C(CC/C2=C\c2ccccc2)C1c1ccccc1 (stereo not drawn)	13%	-2%	66%	4	.	-1%
CN(CCO)C(=O)c1cn(C2CCCN(Cc3ccc4ccccc4c3)C2)nn1 (stereo not drawn)	.	.	.	.	i	.
Cc1ncc([N+](=O)[O-])n1CCOC(=O)NC(NCc1ccccc1)C(Cl)(Cl)Cl (stereo not drawn)	-9%	0%	?	?	i	-5%
SMILES	ATXN2 expr inh	uPA surface inh	TGFb inhibitor	Giardia killer	S2 tox	HepG2 viability
CSCCC(NC(=O)c1ccc([N+](=O)[O-])cc1Cl)C(=O)OCC(=O)NCCCc1ccccc1 (stereo not drawn)	0%	-3%	16µM*	-26	i	-45%
Cc1ccc(Cc2c(C3CCCCC3)nc3ccc(Br)cn23)cc1	-26%	.	?	.	?	-13%
CC(C)NC(=O)[C@@H]1C[C@@H](Sc2ccccn2)CN1C1CCN(C)CC1	.	.	.	.	i	.
CC(C)(C)n1[nH]c2c3c(ccc2c1=O)C(=O)c1ccccc1C3=O	-21%	-2%	10µM*	?	?	6.3µM*
N#Cc1nc(-c2ccc(OCc3ccccc3Cl)cc2)oc1N1CCCCCC1	.	.	17%	-13	.	7%
COc1ccc(N(C(=O)C(C)C)S(=O)(=O)c2ccc3ccccc3c2)cc1	7%	1.8µM*	?	-1	i	-7%
COc1ccc(O)c(CN2CCC3(CCC(CNC(=O)C4CCCO4)O3)CC2)c1 (stereo not drawn)	.	.	.	.	i	.
CCOc1cc(/C=N/Nc2nc(N3CCCCC3)nc(N3CCCCC3)n2)ccc1OC(=O)c1ccco1	.	13µM*	1%	-14	?	5%
O=C(Nc1nc(-c2ccccn2)cs1)c1cc(Cl)ccc1[N+](=O)[O-]	7.5µM*	8%	11µM*	0	i	6%
Cc1cccc(-c2noc(-c3c(C)noc3C)n2)c1	22%	-1%	0%	-29	i	-168%
COc1ccc(Nc2nc(-c3sc(C)nc3C)cs2)c(OC)c1	-20%	4.5µM*	14%	-13	?	3%
Cc1ccc(/C=[N+](\[O-])c2ccc(N(C)C)cc2)c2nsnc12	?	-16%	7.9µM*	7	?	14µM*
C=CCCn1c(Cl)c(C#N)sc1=O	.	.	-21%	57	.	-47%
C[C@H]1CN([C@@H](C)CO)S(=O)(=O)c2ccc(-c3ccccc3)cc2O[C@H]1CN(C)C(=O)C1CCC1	-27%	.	0%	.	i	-12%
NC(=S)NN=C1c2cc(OCCN3CCOCC3)ccc2-c2ccc(OCCN3CCOCC3)cc21	7.9µM*	-10%	?	-4	.	-60%
CCCN1CNc2c(c(=O)[nH]c(=S)n2CCc2ccccc2C)C1	.	.	.	16	.	.
COc1ccccc1/C=C/C(=O)Oc1cccc2cccnc12	.	-2%	7.9µM*	-20	?	10µM*
CCCN1CCC(=NNc2ccc(S(=O)(=O)N3CCOCC3)cc2[N+](=O)[O-])CC1	-20%	-7%	0%	16	i	14µM*
OC(CNCCc1ccc(Cl)cc1)COc1ccc2ccccc2c1 (stereo not drawn)	-1%	-4%	?	-3	i	-102%
Cc1ccccc1C(=O)Nc1ccc(C(=O)N2CCCC(O)c3cc(Cl)ccc32)c(C)c1 (stereo not drawn)	16%	.	.	.	i	.
CC(C)CC(CSc1ccc(Br)cc1)N1CCN(CCc2ccccc2)CCC1=O (stereo not drawn)	.	.	0%	0	.	-1%
CCOc1cc2c3c(c1)C1(Nc4ccccc4S1)C(=O)N3C(C)(C)CC2C (stereo not drawn)	-12%	0%	13µM*	3	i	-35%

Bioassay records as filed in PubChem.
